One may read the inhibition as the drop in the measured response relative to a control, in per cent.

Out of some 98,000 compounds screened, about 4,900 (5%) were called active. This excerpt belongs to a sample that is enriched for actives. A number with no mark means an inactive call. No stated cut-off is given here; in the data, active means inhibition above about 30%; inactive means the rest.

The assay in a line: yeast control strain growth suppression – counter-screen for post-Golgi transport modulator project, primary screen (AID 738). The settings on record: efflux-deficient yeast background strain, growth absorbance A615, 16 h; at 10 µM; stronger effect = higher value. For orientation: A counterscreen serves to expose hits that act by an unwanted route or on another target.
`CCC(=NCCc1ccccc1)c1c(O)n(C2CCCCC2)c(=O)[nH]c1=O`: the inhibition was 70.8% (active). The value for `CCCCn1c(O)c(C(CC)=NCc2ccco2)c(=O)[nH]c1=O` was 16.6%. As for `Cc1ccc(Cn2c(C)c3cnn(CC(=O)N4CCC5(CC4)OCCO5)c(=O)c3c2C)cc1`, the figure is -1.49%; as for `CCOP(=S)(OCC)SCOC(=O)NCC(=O)OC`, 4.53%. As for `CCOC(=O)C1SC2(C(F)(F)C(F)F)CC1(O)c1c(c(OC)c3occc3c1OC)O2` (stereo not given), the figure is 33.6% (active); as for `COc1ccc(CCn2c(O)c(C=NCCCn3ccnc3)c(=O)[nH]c2=O)cc1OC`, 2.05%; as for `CN1CCC(N(C)Cc2cccnc2)CC1`, 7.07%.

Take `O=C(c1cc2nc(-c3ccccc3)cc(-c3ccccc3)n2n1)N1CCC2(CC1)OCCO2`: the inhibition is 29.5%. As for `CC(C)(C)c1ccc(CN2C(=O)CN=C(c3ccccc3)c3ccccc32)cc1`, the figure is 33.8% (active). As for `O=[N+]([O-])c1ccc(C2C3C(c4ccccc4)=NC4(CCCCC4)N32)cc1` (stereo not given), the figure is 18%. As for `CC(=O)Nc1ccccc1C(=O)OCC(=O)c1cccc2ccccc12`, the figure is 0.9%. Take `COc1ccccc1-n1c(O)c(C=NC2CC2)c(=O)[nH]c1=O`: the inhibition was 6.8%. The value for `O=c1c2ccccc2nc(-c2ccc(Cl)cc2Cl)n1-c1ccncc1` was 9.41%. The value for `CCC(=NCc1ccco1)c1c(O)n(Cc2ccccc2)c(=O)[nH]c1=O` was 15.9%; that for `CCOc1ccc(CN(CCCl)CCCl)cc1C(=O)OC` was 22.7%. As for `CCNc1nc2[nH]c(=O)c3c(c2s1)OC(N)=C(C#N)C3c1cccs1` (stereo not given), the figure is 5.65%; as for `CCCCCCN=C(CC)c1c(O)n(CCCC)c(=O)[nH]c1=O`, 36.3% (active). Regarding `N#Cc1ccc(Cn2cc(C(=O)c3ccco3)c3ccccc32)cc1`, the inhibition is 38.7% (active). The value for `O=C(CN1CCCCC1)Nc1ccc(Br)cc1C(=O)c1ccccc1Cl` was 29.2%; that for `OC(CNC1CCCCC1)c1ccccc1` (stereo not given) was 5.79%. The value for `CC(=O)c1ccc(OC(NC(=O)Cc2ccccc2)C(Cl)(Cl)Cl)cc1` (stereo not given) was 4.53%; that for `COc1cc(Cn2c(N)c(C(=O)NCc3ccco3)c3nc4ccccc4nc32)cc(OC)c1OC` was 7.01%. Turning to `CCC(=NCCCO)c1c(O)n(-c2ccc(OC)cc2)c(=O)[nH]c1=O`, the inhibition was 3.64%. The value for `Cc1ccc(N(C)C(=O)Oc2cccc3ccc(C)nc23)cc1` was 5.47%.

As for `COc1ccc(C(=O)C2CN(C)CC2C(=O)c2ccc(OC)cc2)cc1` (stereo not given), the inhibition was 20.5%. As for `Cc1nc2ccccn2c1P(=S)(N1CCCCC1)N1CCCCC1`, the figure is 49.1% (active); as for `CC(=O)c1c(O)n(C2CCCCCC2)c(=O)[nH]c1=O`, 19.8%; as for `COc1ccc(C(=O)CC2C(=O)N(C)C(=O)N(C)C2=O)cc1`, 6.25%. Turning to `Cn1c(O)c(C=NCCCC(=O)O)c(=O)n(C)c1=O`, the inhibition was 2.29%.

`CC[N+](CC)(CC)CCCCCCCCCC[N+](CC)(CC)CC`: the inhibition was -4.82%.
